# Data from ChEMBL document CHEMBL3988442, “University of Dundee, Small-Polar-MMV Screening Library” (2021).
# Molecular target: Sialic acid-binding Ig-like lectin 9 (Homo sapiens) (UniProt Q9Y336)
# Assay: Hs-Siglec9 ALPHAscreen SOP 20170721
# Parameters: scale not given: direction of the effect not stated beside the values
# Details: 10 µM
# Sialic acid-binding Ig-like lectin 9 (Homo sapiens), sequence (Q9Y336 whole entry): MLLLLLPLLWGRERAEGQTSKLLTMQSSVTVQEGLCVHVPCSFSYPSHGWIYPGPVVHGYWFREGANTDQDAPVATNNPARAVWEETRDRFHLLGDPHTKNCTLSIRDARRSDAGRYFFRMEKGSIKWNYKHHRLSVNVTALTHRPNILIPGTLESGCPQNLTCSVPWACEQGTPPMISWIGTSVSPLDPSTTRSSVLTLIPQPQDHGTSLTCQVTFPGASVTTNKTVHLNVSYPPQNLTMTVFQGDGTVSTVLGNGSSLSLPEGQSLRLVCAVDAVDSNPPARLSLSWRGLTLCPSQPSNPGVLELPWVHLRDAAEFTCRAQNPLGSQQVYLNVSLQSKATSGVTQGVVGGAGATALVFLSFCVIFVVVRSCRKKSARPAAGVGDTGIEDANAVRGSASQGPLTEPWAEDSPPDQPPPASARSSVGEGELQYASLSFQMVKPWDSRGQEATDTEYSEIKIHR
row,SMILES,Percent Effect [%]
1,CCc1nnc(CNCC2CCCN2c2cccnn2)o1 (stereo not given),4.6
2,Cc1cc(NC(=O)CN2CCc3nn(C)c(=O)cc3C2)on1,-0.594
3,CCc1c(C(=O)NCC(=O)OCC2CC2)cnn1-c1ccc(C)cc1,-2.84
4,Fc1ccc(CN2CCCN(Cc3cscn3)CC2)cc1,-10.1
5,Cc1cc(C)n(CC(=O)N2CCC(NS(C)(=O)=O)CC2)n1,0.107
6,CC(=O)NCCNC(=O)CN1CCN(Cc2nccn2C)C(C)C1 (stereo not given),14
7,CSCCCN1CCCC1c1noc(C)n1 (stereo not given),-5.04
8,CCn1ccnc1CN1CCC(CNC(=O)c2ccc(C)nc2)C1 (stereo not given),15.7
9,CC(=O)N1CC(Cc2nccc3ccn(C)c23)C1,-7.93
10,NC(=O)CN1CCC(NC(=O)c2ccn(-c3cccc(F)c3)n2)CC1,-2.99

# System: Trypanosoma cruzi
# Assay: Trypanosoma cruzi phosphomannomutase and mannose-1-phosphate guanylyltransferase assay
# Format: functional
# Parameters: scale not given: direction of the effect not stated beside the values
# Details: 10 µM
row,SMILES,Percent Effect [%]
1,O=C(NCCNc1ncccn1)N1CCN(Cc2cccnc2)CC1,10.5
2,CC(C)N1CCC(N2CCN(C3CCC3)CC2CCO)CC1 (stereo not given),5.73
3,COc1ccc(CN2CCCC(Cn3nc(C)nc3C)C2)cc1F (stereo not given),5.64
4,Cc1cnn(CCCNC(=O)N2CCCCC(N3CCCC3)C2)c1 (stereo not given),3.19
5,CCn1cc(NC(=O)NCC(c2cccs2)N(C)C)cn1 (stereo not given),-3.76
6,c1cnn(Cc2cn3c(n2)CN(Cc2nccs2)CC3)c1,5.23
7,CCc1noc(C2CCN(C(=O)CCn3nc(C)cc3C)CC2)n1,8.55
8,CC(C#N)CSc1ccccc1NCC(=O)Nc1ccc(F)cc1 (stereo not given),-3.33
9,CCc1nc(CN2CCCC(NCc3nnc(C4CC4)o3)C2)no1 (stereo not given),1.67
10,CCc1ccc(CCC(=O)N2CCOCC2c2ncon2)cc1 (stereo not given),-2.69
11,CC(=O)N1CCN(c2cc(C3CN(C)CCO3)nc(C)n2)CC1 (stereo not given),-3.36
12,CN(C)CC1CSCCCN1C(=O)Nc1ccc(C(C)(C)C)cc1 (stereo not given),-9.96
13,Cc1n[nH]c(C2CN(C(=O)c3ccco3)CCO2)n1 (stereo not given),1.07
14,Clc1ccccc1C1(c2ccnc(CC3CC3)n2)CCNCC1,6.59
15,Cc1cc2cc(C(=O)N[C@@H]3CC[C@@H](N4CCOCC4)[C@@H]3O)ccc2o1,2.57
16,CC(C)c1nnc2n1CCN(CC(=O)Nc1nncs1)C2,5.19
17,CCc1noc(C)c1C(=O)N1CCCC1c1c(C)nn(C)c1OC (stereo not given),2.36
18,COc1cc(C)nc(N2CCN(C(=O)c3ccc[nH]3)CC2)n1,3.68
19,O=C(NCc1cccnc1)C1CC(=O)N(CC2CC2)C1 (stereo not given),6.37
20,Fc1ccc(CN2CCO[C@H]3[C@H](OCC4CC4)CC[C@@H]32)cc1,4.83

row,SMILES,Percent Effect [%]
1,COCCN1CCC2(CCCN(C(=O)c3cnoc3C)C2)C1=O (stereo not given),-6.55
2,CC(C)CCN1CCNC(=O)C1CC(=O)N1CCc2sccc2C1 (stereo not given),3.44
3,O=C(CN1CCCCC1Cn1cncn1)NC1CCN(C2CC2)CC1 (stereo not given),3.28
4,COCCC(=O)N1CCC2(COCc3cnc(-c4ccccc4)nc32)C1 (stereo not given),-7.48
5,Cc1cc(CN2CCc3nn(C(C)C)c(=O)cc3C2)no1,-0.781
6,Cc1cccc(Cn2ccc(NS(C)(=O)=O)n2)c1,7.77
7,CN1CCN(Cc2ccccc2CNC(=O)c2ccc(Br)cc2F)CC1,-1.86
8,CCCC(=O)N1CCC(O)(Cn2c(CC)nc3ccccc3c2=O)CC1,3.16
9,CN(CC1(O)CCCCC1)C1CCCN(Cc2noc(C3CC3)n2)C1 (stereo not given),-3.46
10,Cc1ccc(N2CCCN(C(=O)C(C(C)C)n3cncn3)CC2)nn1 (stereo not given),3.62
11,CCc1nnc(CNCC2CCCN2c2cccnn2)o1 (stereo not given),2.78
12,Cc1cc(NC(=O)CN2CCc3nn(C)c(=O)cc3C2)on1,-1.46
13,CCc1c(C(=O)NCC(=O)OCC2CC2)cnn1-c1ccc(C)cc1,9.54
14,Fc1ccc(CN2CCCN(Cc3cscn3)CC2)cc1,-1.27
15,Cc1cc(C)n(CC(=O)N2CCC(NS(C)(=O)=O)CC2)n1,-1.69
16,CC(=O)NCCNC(=O)CN1CCN(Cc2nccn2C)C(C)C1 (stereo not given),-0.836
17,CSCCCN1CCCC1c1noc(C)n1 (stereo not given),6.39
18,CCn1ccnc1CN1CCC(CNC(=O)c2ccc(C)nc2)C1 (stereo not given),6.39
19,CC(=O)N1CC(Cc2nccc3ccn(C)c23)C1,1.18
20,NC(=O)CN1CCC(NC(=O)c2ccn(-c3cccc(F)c3)n2)CC1,-7.68
